GPR151 activ = activates the human receptor GPR151; Q8TDV0; PathHunter beta-arrestin GPR151 cells, luminescence; activation, % at 11.2 µM; 650,000 compounds, 1% hits; in the data active = activation above about 4.9%;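 note: 0% = median of compound wells and 100% = cells with positive control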
TEAD-YAP inh = TEAD-YAP interaction inhibition; HEK-TIYL cells, TEAD-Gal4/YAP UAS-luciferase luminescence; inhibition, % at 9.12 µM; 640,000 compounds, 1.4% hits; in the data active = inhibition above about 32%;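 note: 0% = median of test compound wells and 100% = reference inhibitor wells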
FBW7 activator = activators of human E3 ligase FBW7; Q969H0; AlphaScreen FBW7–phospho-cyclin E peptide binding, activator screen; normalized activity (activation), % at 26.1 µM; 650,000 compounds, 0.13% hits; in the data active = normalized activity above about 1.9%;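 note: purified mutant Fbw7 with reduced substrate affinity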
MITF primary = blocks human microphthalmia-associated transcription factor | O75030 | AID 1259374 | AlphaScreen MITF homodimerization, bead proximity signal | inhibition, % at 2.6 µM | 650,000 compounds, 0.91% hits; in the data active = inhibition above about 50%;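 note: 0% = vehicle wells with protein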
Target sequence (O75030 whole entry, looked up): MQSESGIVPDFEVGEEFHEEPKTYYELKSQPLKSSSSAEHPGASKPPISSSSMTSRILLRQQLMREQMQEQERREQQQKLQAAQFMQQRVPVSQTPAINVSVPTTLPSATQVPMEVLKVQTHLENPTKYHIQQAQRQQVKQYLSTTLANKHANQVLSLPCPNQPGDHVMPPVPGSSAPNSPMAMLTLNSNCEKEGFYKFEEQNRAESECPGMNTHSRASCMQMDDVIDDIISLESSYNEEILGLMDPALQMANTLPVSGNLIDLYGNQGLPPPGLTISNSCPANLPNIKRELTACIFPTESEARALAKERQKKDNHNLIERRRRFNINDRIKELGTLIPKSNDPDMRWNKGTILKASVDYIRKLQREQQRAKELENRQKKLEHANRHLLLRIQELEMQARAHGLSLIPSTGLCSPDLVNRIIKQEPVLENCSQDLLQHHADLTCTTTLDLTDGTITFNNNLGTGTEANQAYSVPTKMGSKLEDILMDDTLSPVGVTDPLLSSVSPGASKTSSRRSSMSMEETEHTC
GPR151 conf act = confirmation of human GPR151 activators. 6,700 tested, under 10 active. GPR151 PathHunter beta-arrestin cells, luminescence, 90 min; % of EA-reagent control over plate median. shares compounds with GPR151 activ. activation, % at 11.2 µM;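 active = mean percent activation across replicates above the confirmation screen cutoff of 4.91%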
GPR119 ag = GPR119 activation, counter-screen for GPR151 activators; shares compounds with GPR151 activ; GPR119 PathHunter beta-arrestin cells, luminescence, 90 min; 0 = compound-well median, 100 = enzyme-acceptor control; activation, % at 11.2 µM; 6,700 compounds, 0.3% hits; AID 1508611;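 active = mean percent activation in the counterscreen above 29.09%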;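 note: counterscreen on off-target GPR119 to flag nonselective hits from the GPR151 activator screen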
* hit, by the source's call; . = no result shown; ! = not confirmed by another sample. Shown are actives, neighbours in structure and some others; about 3.5% of the full set was active somewhere.

SMILES	GPR151 activ	TEAD-YAP inh	FBW7 activator	MITF primary	GPR151 conf act	GPR119 ag
CC(C(=O)OCC(=O)Nc1ccc(SC(F)F)cc1)N1C(=O)c2ccccc2C1=O (stereo not drawn)	5.8*	-4	0	0	0	-9
Cc1cc(NCCO)nc(Nc2ccc(-n3ccnc3)cc2)n1	0	28	0	16	.	.
COc1cc(-c2nc3sc4c(c3c(=O)[nH]2)CCCC4)cc(Cl)c1OCCOc1ccccc1	1	-17	0	8	.	.
CCc1cccc(C)c1NC(=O)Cn1cnc2c(cnn2-c2ccc(OC)cc2)c1=O	6.9*	4	0	14	0	7
CC(=O)Nc1ccccc1C(=O)N1CCN(c2cccc(Cl)c2)CC1	0	0	0	8	.	.
COc1ccc(C2CC(=O)C3=C(C2)Nc2ccccc2NC3c2coc3ccccc3c2=O)cc1OC (stereo not drawn)	-1	-6	0	-7	.	.
CCn1c(=O)c(-c2ccccc2)c(O)c2ccccc21	-2	0	0	7	.	.
CCOc1ccc(Nc2nc3ccccc3n3cnnc23)cc1	0	5	0	-3	.	.
O=C(N/N=C/c1ccc(Cl)c([N+](=O)[O-])c1)c1cc(-c2ccccc2)n[nH]1	7.2*	-8	0	21	0	-10
COc1cc([N+](=O)[O-])ccc1-c1ccc(C(=O)Nc2ccc(Br)cn2)o1	7.1*	-3	0	4	1	17
COc1cc(/C=C2\SC(=S)N(NC(=O)c3ccccc3)C2=O)cc(OC)c1OC	1	7	0	-1	.	.
Nc1ncc(Cc2cccc([N+](=O)[O-])c2)s1	5.4*	6	0	-9	0	-4
CC(=O)Nc1ccc(Nc2ncnc3nc(-c4ccc(C(=O)N5CCN(C)CC5)cc4)[nH]c23)cc1	0	1	0	-2	.	.
COc1ccc(CNC(=O)CCCn2cccc2)cc1	8.2*	-15	0	8	2	6
O=C(NCc1ccc(F)cc1)c1ccc(CNS(=O)(=O)c2ccc(F)cc2)cc1	0	4	0	3	.	.
CC(=O)/C=C/c1ccc(OC(F)F)cc1	6.0*	5	0	12	0	-5
c1cc(-c2cnc3ccc(NCC4CC4)nn23)cs1	-1	5	0	-10	.	.
CCn1ccnc1CN(C)Cc1ccc(OCC(O)CN2CCc3ccccc3C2)cc1 (stereo not drawn)	10*	4	0	0	0	-16
O=C(COc1ccccc1[N+](=O)[O-])NCC1(N2CCOCC2)CCCCC1	-2	-10	0	-3	.	.
CCOc1ccccc1CN1CCN(S(=O)(=O)c2ccccc2[N+](=O)[O-])CC1	5.7*	-9	0	37	0	11
O=C1N=C(c2ccccc2)S/C1=C/C=C\c1ccccc1	0	15	0	13	.	.
FC(F)(F)c1cc(-c2ccccc2)nc2cc(-c3ccc(Br)cc3)nn12	2	5	0	2	.	.
C=CCNCCC1CCC(=O)N1Cc1cn2c(C)csc2n1 (stereo not drawn)	12*	-7	1	22	0	7
COC(=O)c1ncn([C@@H]2O[C@H](COC(C)=O)[C@@H](OC(C)=O)[C@H]2OC(C)=O)n1	1	9	0	5	.	.
CC1=CC2=NC(=O)/C(=C\c3ccc(Sc4ccc(Cl)cc4)o3)C(=N)N2O1	1	0	0	1	.	.
SMILES	GPR151 activ	TEAD-YAP inh	FBW7 activator	MITF primary	GPR151 conf act	GPR119 ag
O=C1CC(=O)Nc2cc(S(=O)(=O)N3CCn4c3nc3ccccc34)ccc2N1	5.9*	-6	0	8	0	10
COC(=O)NCC12CC3CC(CC(C3)C1)C2	8.9*	6	0	10	1	-5
CCC(C)NC(=O)C1CCCN(S(=O)(=O)N2CCOCC2)C1 (stereo not drawn)	8.8*	-1	0	6	0	0
CC(=O)COc1cc2c(C)cc(=O)oc2cc1Cl	5.6*	7	0	-9	2	12
CC(C)C(=O)N1CCN(c2ccc(NC(=O)c3cccs3)cc2Cl)CC1	0	-6	0	-7	.	.
CCN(CC(=O)NC1CCCCCC1)S(=O)(=O)c1ccc(C)cc1	5.4*	-6	0	-1	2	2
COc1cc(OC)cc(-n2c(CN3CCOCC3)nc3ccc([N+](=O)[O-])cc3c2=O)c1	4	8	0	-2	.	.
Cn1c(SCC(=O)c2ccc(F)cc2)nnc1-c1cccc([N+](=O)[O-])c1	5.7*	13	0	5	0	-9
O=C(Nc1sc2c(c1C(=O)O)CCCC2)c1ccc(Br)cc1	-1	0	0	4	.	.
CC(C)CC(=O)NC(=S)N1CCN(c2ccc([N+](=O)[O-])cc2)CC1	1	-9	0	3	.	.
COc1ccc(N2CCN(C3CC(=O)N(c4ccc(C(=O)O)cc4)C3=O)CC2)cc1 (stereo not drawn)	6.0*	5	0	13	0	4
COc1ccc(C(=O)Nc2cc(=O)n(C)c(=O)n2C)cc1	4	-4	0	2	.	.
O=C(COc1ccc(Cl)cc1)NCc1cc(-c2cccs2)on1	5.2*	11	0	-1	-1	-14
O=C1OC(c2cccc(Cl)c2)=N/C1=C\c1cccc(Cl)c1	0	-12	0	-13	.	.
O=C(NCCc1c[nH]c2ccccc12)C(c1ccccc1)N1Cc2ccccc2C1=O (stereo not drawn)	5.2*	0	0	10	0	-8
Cc1ccc([N+](=O)[O-])c(OCCCN2CCOCC2)c1	-1	-7	0	-10	.	.
O=C(Nc1ccc(S(=O)(=O)N2CCCCCC2)cc1)C(Cl)(Cl)Cl	6.7*	0	0	6	0	-7
Cc1[nH]c2ccc(CNC(=O)Nc3ccc(F)cc3F)cc2c1C	5.9*	6	0	6	-1	-6
OC(CN1CCOCC1)Cn1cnc2c(SCc3ccccc3)ncnc21 (stereo not drawn)	6.0*	0	0	9	1	0
COc1ccccc1CN1CCN(S(C)(=O)=O)CC1	1	3	1	-4	.	.
CC(=O)/C=C1\N(C)c2cc([N+](=O)[O-])c(N)cc2C1(C)C	3	-9	-1	7	.	.
O=c1[nH]c2ccc(S(=O)(=O)NCCO)cc2[nH]1	-1	3	0	2	.	.
COc1ccccc1C(=O)N/N=C(\C)CC(=O)Nc1ccccc1Br	7.6*	-41	0	-1	0	9
COC1C(OC(N)=O)C(O)C(Oc2ccc3c(O)c(NC(=O)c4ccc(O)c(CC=C(C)C)c4)c(=O)oc3c2C)OC1(C)C (stereo not drawn)	6.6*!	1	0	-2	0	-1
COc1ccc(N(CC(=O)Nc2ccccc2-c2ccccc2)S(C)(=O)=O)cc1	15*	-1	0	3	-1	-3
CC(=O)Nc1ccc(Nc2nc(-c3ccc(C(=O)NC4CC4)cc3)nc3nc[nH]c23)cc1	7.8*	-7	0	-2	2	-11
NC(=O)/C(=C/c1cccc([N+](=O)[O-])c1)NC(=O)c1cccc(Br)c1	-1	14	0	3	.	.
O=C(Nc1cccc(NC(=O)c2ccccc2F)c1)c1ccccc1F	1	-8	0	13	.	.
